Assay outcomes as filed in PubChem.
ALDH1A1 inh: ALDH1A1 (human) enzyme inhibition | P00352 | Purified ALDH1A1, NADH fluorescence, propionaldehyde substrate | Potency, µM (titrated, usually from 75.3 µM), without a hit: at the highest dose activity, negative = inhibition, actives largely listed as inhibitors | hit rate 7.3% among 220,000;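 further: potency means the concentration at half of the fitted maximal effect; plate controls were no enzyme wells and a reference inhibitor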
PNC inhibitor: blocks assembly of the perinucleolar compartment | PC3M PTB-GFP, PNC prevalence imaging, 16 h; hits give low values | activity change (PNC), negative = inhibition, % at 10 µM | hit rate 3.1% among 140,000;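 active means readout at or below -70, meaning at least 70% loss of cells showing the perinucleolar compartment, a nuclear body marking cancer cells; inconclusive means readout between -30 and a set limit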;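 further: plate controls were DMSO wells for no effect and camptothecin positive control wells for full effect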
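PC3M cells stably expressing PTB-GFP, 750–1000 cells/well, treated 16 h at 37 °C with compound (23 nl of library stock), in duplicate. After paraformaldehyde fixation and Hoechst stain, imaged at 20x; PNC prevalence scored by image analysis.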
HPGD inh: blocks human HPGD enzyme activity. P15428. purified HPGD, NADH fluorescence kinetic, PGE2 substrate. Potency, µM, for the others: at the top dose activity change, negative = inhibition, hits mostly inhibitors. hit rate 4.3% among 150,000. AID 894; further: potency means the concentration at half of the fitted maximal effect
Target sequence (P15428 whole entry, looked up): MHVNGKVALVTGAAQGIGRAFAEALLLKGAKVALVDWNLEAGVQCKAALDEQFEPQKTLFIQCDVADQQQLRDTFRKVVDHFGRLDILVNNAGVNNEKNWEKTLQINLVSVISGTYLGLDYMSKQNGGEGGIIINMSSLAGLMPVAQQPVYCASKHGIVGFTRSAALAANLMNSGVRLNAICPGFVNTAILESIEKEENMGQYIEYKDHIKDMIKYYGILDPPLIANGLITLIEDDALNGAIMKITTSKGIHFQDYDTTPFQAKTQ
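NADH formation kinetics: reaction with 30 uM PGE2 and 1 mM NAD+ (final), 20 nM enzyme, Tris-HCl pH 8 with Tween 20, after 15 min compound preincubation at room temperature. Fluorescence change, last versus first of five reads.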
Active calls of the source: *; u = inconclusive; x = no result given; [ ] = another dose, or the depositor's remark. This is a sample that favours compounds with a hit; in the whole collection about 11% have one here. Unless noted, the call rests on the fitted dose curve; in most records, active means well fitted inhibition curve with a large enough effect (not every such curve was filed as active); inconclusive means small, poorly fitted or top-dose-only effect, or another doubt; inactive means no such curve, though single readings can be large or run the other way. Unless noted, on the % scale 0 is the no-effect control and ±100 the full control effect.

SMILES	ALDH1A1 inh	PNC inhibitor	HPGD inh
C=C(C)C(=O)/C=C/C=C/c1ccccc1	-1%	x	-4%
Cc1nn(-c2ccccc2)c2c1C(c1ccc([N+](=O)[O-])cc1)C(C#N)=C(N)O2 (configuration not stated)	14µM*	x	x
Cc1nnc(SC2CC(=O)N(c3ccccc3)C2=O)s1 (configuration not stated)	0.71µM*	-23	13µM*
CC(=O)Nc1nc2c(c3c1c(=O)oc1ccccc13)CCCC2	-7%	u	-24%
COc1cc(C2=NOC(C(=O)NCc3ccc(F)cc3)C2)cc(OC)c1OC (configuration not stated)	32µM*	-121*	-23%
O=C(Nc1cc(Cl)ccc1Cl)C1CC(=O)N(c2ccc(Br)cc2)C1 (configuration not stated)	-3%	9	-12%
COc1cc(/C=C2\SC(c3ccc(C)cc3)=NC2=O)cc(OC)c1O	u	u	22µM*
N#C/C(=C\c1ccc([N+](=O)[O-])cc1)C(=O)Nc1ccccc1O	18µM*	-21	-13%
Cc1cccc(Nc2nc(NCc3ccco3)nc(N)c2[N+](=O)[O-])c1	11%	x	x
Cc1nn(C)c(C(=O)NNC(=S)Nc2ccc(F)cc2)c1[N+](=O)[O-]	-9%	-2	-13%
C/C(Cn1nnc([N+](=O)[O-])n1)=N\NC(=O)c1cccc(Cl)c1	u	-26	-1%
COc1ccc(NC(=O)C/C(C)=N/NC(=O)C(=O)Nc2cccc(Cl)c2C)c(OC)c1	1.3µM*	x	x
CC(C)C(c1nnnn1Cc1ccc(F)cc1)N1CCN(c2ccc(O)cc2)CC1 (configuration not stated)	4µM*	x	x
O=C(NNC(=S)Nc1cccc(C(F)(F)F)c1)c1ccccc1Cl	8.9µM*	-4	-20%
COc1ccc(CN2CCc3cc(OC)c(OC)cc3C2)cc1O	-11%	x	x
CCOC(=O)C1CCN(C(=O)NS(=O)(=O)c2ccc(C)cc2)CC1	2%	x	x
CN1CCN(CC(=O)Nc2nnc(-c3cccs3)s2)CC1	u	-29	u
COc1ccccc1NC(=S)NNC(=S)Nc1ccc(OC(F)F)cc1	7.1µM*	14	-19%
COc1ccc(OC)c(NC(=O)c2cc3c(Cl)nc4ccccc4c3s2)c1	u	50	-25%
CCOC(=O)c1c(NC(=O)c2ccco2)sc2c1CCCCC2	u	-26	u
O=C(CCC(=O)c1ccc(F)cc1)Nc1cccc(S(=O)(=O)Nc2cccc(Cl)c2)c1	-2%	19	u
C[C@@H]1OC(OC2C(OC3CC[C@@]4(C)C5CC=C6C7CC(C)(C)CC[C@@]7(C(=O)O)CCC6(C)C5(C)CCC4[C@]3(C)CO)OCC(O)C2O)C(O)C(O)C1O (some centres not stated)	5%	x	-5%
O=C(Nc1ccc(S(=O)(=O)N2CCCC2)cc1)C1COc2ccccc2O1 (configuration not stated)	-3%	-90*	-10%
N[C@@]1(C(=O)O)CN[C@@H](C(=O)O)C1	15%	x	x
CCC(C)NCC(=O)Nc1ccc(S(N)(=O)=O)cc1 (configuration not stated)	9%	x	x
SMILES	ALDH1A1 inh	PNC inhibitor	HPGD inh
CSc1nc(O)c(C(c2cccc([N+](=O)[O-])c2)c2c(O)nc(SC)[nH]c2=O)c(=O)[nH]1	-3%	x	x
COc1ccc(OCC(=O)Nn2c(-c3ccc(OC)cc3)nc3ccccc3c2=O)cc1	u	u	-13%
COc1ccc(C(=O)N2CCOC2CNC(=O)C(=O)NCc2ccc(Cl)cc2)cc1 (configuration not stated)	1%	x	x
Cc1nn(Cc2ccc(Cl)cc2)c(C)c1NC(=O)C(c1ccccc1)c1ccccc1	0%	u	0%
O=C(NCc1ccc2c(c1)OCO2)c1ccc(N2CCCCCC2)c([N+](=O)[O-])c1	10µM*	-6	14µM*
c1ccc2c(c1)NC1(CCCC1)n1c-2nc2ccccc21	u	-15	u
Cn1c(=O)c(-c2cc(Br)ccc2N)nc2ccccc21	7%	u	-5%
COc1ccc(C(C)=O)cc1COC(=O)CNC(=O)c1ccc(Cl)cc1	-1%	-15	16µM*
ClCc1csc(-c2ccc(Cl)cc2)n1	-9%	-113*	-5%
COc1ccc(NC(=O)[C@@H](NC(=O)c2ccccc2)C(C)C)cc1S(=O)(=O)N1CCCCC1	-5%	18	-18%
COc1ccccc1C1CC(c2c(-c3ccccc3)c3cc(Cl)ccc3[nH]c2=O)=NN1S(C)(=O)=O (configuration not stated)	u	29	u
O=[N+]([O-])c1ccccc1S(=O)(=O)NCC1CCC(CNCC2CCc3ccccc3C2)CC1 (configuration not stated)	-7%	x	-12%
COc1ccc(-n2c(-c3ccco3)n[nH]c2=S)cc1	u	7	u
O=C1C=CC2=C3c4cc(O)c(O)cc4C[C@]3(O)COC2=C1	5%	x	16µM*
Cc1ccc(OCC(=O)N2CCN(c3nnc(-c4ccc(C)cc4)c4ccccc34)CC2)cc1	14µM*	25	-16%
CCOC(=O)C1CCCN(Cc2nc3ccc([N+](=O)[O-])cc3c(=O)n2-c2ccc(OC)cc2OC)C1 (configuration not stated)	-7%	x	x
Fc1ccc(Nc2nnc(C(F)(F)F)s2)cc1	8%	x	x
CS(=O)(=O)c1ccc2nc(NC(=O)c3ccc(S(=O)(=O)NCC4CCCO4)cc3)sc2c1 (configuration not stated)	-4%	x	x
COc1ccccc1NC(=O)COc1ccc(/C=N/NS(=O)(=O)c2ccc(C)cc2)cc1	u	u	16µM*
COc1ccc(NCc2nnc(SCC(=O)Nc3ccccc3)n2C)cc1	5%	x	x
N/C(CN1CCCCC1)=N\S(=O)(=O)c1cc(Cl)cc(Cl)c1	8%	x	x
CCn1nc(C)c(NS(=O)(=O)c2ccc(C)cc2)c1C	-1%	-100*	-22%
O=C(/C=C/c1ccc(Br)o1)Nc1nccs1	22µM*	x	x
c1ccc2c(Cn3nnc4ccccc43)cccc2c1	u	26	28µM*
CC(C)(C)NC[C@H](O)COc1cccc2c1CCC(=O)N2	1%[20.9 µM]	x	1%
SMILES	ALDH1A1 inh	PNC inhibitor	HPGD inh
O=C(CN1CCCCC1)NCC1(c2ccccc2)CCCC1	-4%	x	x
CCN(CC)S(=O)(=O)c1cc(NC(=O)C(C)N2CCN(Cc3ccc4c(c3)OCO4)CC2)ccc1C (configuration not stated)	9%	-1	1%
O=C(O)c1cccc(NC(=S)NC(=O)C(c2ccccc2)c2ccccc2)c1	u	-6	x
CCOC(=O)N1CCN(C(=O)C(=O)Nc2ccc3nc4n(c(=O)c3c2)CCCCC4)CC1	u	-17	-14%
N#Cc1c(NC(=O)Cn2nc(C(F)(F)F)c3c2CCCC3)sc2c1CCC2	7.9µM*	57	8.9µM*
COc1ccccc1C(=O)N/C(=C\c1ccc(Br)cc1)C(=O)NCC(=O)O	5%	23	-1%
N#Cc1ccc(C(=O)Nc2cccc(NC(=O)c3ccco3)c2)c(F)c1	0%	x	x
O=C(CN1CC[n+]2c(-c3cccs3)csc21)c1ccc(-c2ccccc2)cc1	8%	x	x
O=c1c2oc3ccccc3c2[nH]c(=S)n1-c1ccccc1	7.9µM*	2	-15%
O=C(c1cc(-c2ccco2)on1)N1CCN(c2ccccc2)CC1	14µM*	5	-18%
CC(c1ccco1)N(C(=O)c1ccccc1NS(=O)(=O)c1ccc(Cl)c([N+](=O)[O-])c1)c1ccccn1 (configuration not stated)	-5%	u	-2%
O=C1CC(Nc2ccc(N3CCOCC3)cc2)C(=O)N1Cc1ccccc1 (configuration not stated)	u	-119*	5%
